# Screen size: about 66,000 compounds; about 960 (1.5%) showed an effect of 50% or more. For the sample, strong results were picked, then their nearest neighbours and some compounds at random.
# Test system: Trypanosoma brucei
# Assay: Trypanosoma brucei 72 hour study
# Assay type: functional, organism-based
# Design: scale not given: in the data most compounds retested in dose-response had high values
smiles,measurement,setting,value
CCS(=O)(=O)N1C[C@H]2C[C@H](C(=O)N(C)C)[C@@H](C1)O2,Percent Effect,"30 µM, 30.03 µM",9.915%
O=C(NCC(=O)N1CCN(c2ccccc2)CC1)c1sccc1C1CC1,Percent Effect,"30 µM, 30.03 µM",8.848%
CCC(=O)N1CCN(CCn2cccn2)c2ncccc2C1.O=C(O)C(F)(F)F,Percent Effect,"30.3 µM, […]",-68.7%
N#Cc1ccc(C(=O)N2CC[C@H]3[C@H]2CCN3CC2CC2)cc1.O=C(O)C(F)(F)F,Percent Effect,"30.3 µM, […]",-8.518%
Cc1ccccc1-c1cncc(C2CCN(S(=O)(=O)N(C)C)CC2)n1,Percent Effect,"30.3 µM, […]",23.75%
CCC(=O)N1CCCN(Cc2cc(F)cc(Br)c2)CC1,Percent Effect,"30 µM, 30.03 µM",-27.39%
CN1C[C@H]2CC[C@@H]1CN(C(=O)COCc1nc3cc(F)ccc3[nH]1)C2,Percent Effect,"30 µM, 30.03 µM",-9.559%
CC(C)(C)n1ncc2c1CCCC2NCc1ccsc1 (stereo not drawn),Percent Effect,"30 µM, 30.03 µM",-15.69%
O=C(NCc1cnc2n1CCN(Cc1nccs1)CC2)C1CCC1.O=C(O)C(F)(F)F,Percent Effect,"30.3 µM, […]",-21.25%
COCC(=O)N1CCC2(CC1)CN(CC1CC1)c1ccc(F)cc12,Percent Effect,"30.3 µM, […]",19.77%
CCCc1cc(CNC2CCN(c3nc4ccccc4s3)CC2)on1,Percent Effect,"30 µM, 30.03 µM",-8.839%
CCCc1cc(NCCCC2CCOC2)n2nccc2n1 (stereo not drawn),Percent Effect,"30.3 µM, […]",14.64%
Cn1ccnc1SCCNC1CCN(c2nc3ccccc3s2)CC1,Percent Effect,"30 µM, 30.03 µM",-14.43%
CCS(=O)(=O)CCNC1CCN(c2nc3ccc(Cl)cc3s2)CC1,Percent Effect,"30.3 µM, […]",67.3%
CCc1nccn1CCNC1CCN(c2nc3ccc(Cl)cc3s2)CC1,Percent Effect,"30.3 µM, […]",100.4%
Cc1csc2c(N3CCC(NCCc4ccnn4C)CC3)ncnc12,Percent Effect,"30 µM, 30.03 µM",-26.9%
Cc1csc2c(N3CCC(NCCCC4CCOC4)CC3)ncnc12 (stereo not drawn),Percent Effect,"30 µM, 30.03 µM",-28.35%
Cc1n[nH]c(SCCNC2CCN(c3nc4ccccc4s3)CC2)n1,Percent Effect,"30 µM, 30.03 µM",-5.585%
Clc1ccc2nc(N3CCC(NCCCC4CCOC4)CC3)sc2c1 (stereo not drawn),Percent Effect,"30.3 µM, […]",69.37%
Cc1nc(NC(=O)c2c(-n3cnnn3)sc(C)c2C)sc1C,Percent Effect,"30 µM, 30.03 µM",-45.39%
O=C(O)C(F)(F)F.O=C(O)C(F)(F)F.c1cncc(OCc2noc3c2CN(Cc2ccco2)CC3)c1,Percent Effect,"30 µM, 30.03 µM",-42.06%
Cc1noc(C)c1CN1CCn2cc(CN3CCCCC3)nc2C1.O=C(O)C(F)(F)F,Percent Effect,"30.3 µM, […]",-9.044%
CCN1CCN(C(=O)c2cc(-c3cccn3C)n[nH]2)[C@H]2CS(=O)(=O)C[C@H]21,Percent Effect,"30 µM, 30.03 µM",-16.48%
CC(C)N1CC[C@H]2[C@H](C[C@@H](Cn3cncn3)N2c2nccs2)C1.O=C(O)C(F)(F)F.O=C(O)C(F)(F)F,Percent Effect,"30.3 µM, […]",-43.04%
COc1cccc(CN(Cc2ncc[nH]2)Cc2ccco2)c1.O=C(O)CC(O)(CC(=O)O)C(=O)O,Percent Effect,"30.3 µM, […]",-10.96%
CSc1ccc(CN2C[C@@H]3CC[C@@](O)(c4ccc(C)cn4)[C@@H]3C2)cc1,Percent Effect,"30.3 µM, […]",79.51%
Cc1ccc([C@]2(O)CC[C@H]3CN(Cc4cc(C)c(O)c(C)c4)C[C@H]32)nc1.O=C(O)CC(O)(CC(=O)O)C(=O)O,Percent Effect,"30.3 µM, […]",27.71%
Cc1ccc([C@]2(O)CC[C@H]3CN(Cc4ccc(Cl)cc4Cl)C[C@H]32)nc1,Percent Effect,"30.3 µM, […]",-1.046%
CN1CC2(CCCN(Cc3nnc(-c4ccccc4)o3)CC2)OC1=O (stereo not drawn),Percent Effect,"30 µM, 30.03 µM",-20.69%
COCCNC(=O)c1nnn(Cc2ccccc2)c1OC,Percent Effect,"30.3 µM, […]",3.67%
CCNC(=O)c1nnn(Cc2ccccc2)c1OC,Percent Effect,"30 µM, 30.03 µM",40.11%
CCN(CC)C(=O)c1nnn(Cc2ccccc2)c1OC,Percent Effect,"30 µM, 30.03 µM",61.55%
CCc1nnc(SC2CCCN(c3cccc(F)c3)C2=O)n1C (stereo not drawn),Percent Effect,"30 µM, 30.03 µM",-37.32%
CCOCC1CN(CCN(C)C)Cc2cnn(CC3CCCC3)c21.O=C(O)C(F)(F)F.O=C(O)C(F)(F)F (stereo not drawn),Percent Effect,"30 µM, 30.03 µM",-10.76%
Cc1ccc(C(=O)N2CC[C@@H](N(C)C)[C@@H]2Cc2cnn(C)c2)cn1.O=C(O)C(F)(F)F.O=C(O)C(F)(F)F,Percent Effect,"30.3 µM, […]",-478.3%
OCC1(CCOc2ccccc2)CCCN(c2ccc(Cl)cn2)C1 (stereo not drawn),Percent Effect,"30 µM, 30.03 µM",-34.7%
N#Cc1cccc(N2CCCC(CO)(CCOc3ccccc3)C2)n1 (stereo not drawn),Percent Effect,"30 µM, 30.03 µM",-42.71%
CC(=O)c1ccc(N2CCCC(CO)(CCOc3ccccc3)C2)nc1 (stereo not drawn),Percent Effect,"30 µM, 30.03 µM",71.93%
N#Cc1ccc(N2CCCC(CO)(CCOc3ccccc3)C2)nc1 (stereo not drawn),Percent Effect,"30 µM, 30.03 µM",-38.44%
CC(=O)c1ccc(N2CCCC(CO)(Cc3ccccc3C)C2)nc1 (stereo not drawn),Percent Effect,"30 µM, 30.03 µM",-6.304%
CC(=O)c1ccc(N2CCCC(CO)(CCc3ccccc3)C2)nc1 (stereo not drawn),Percent Effect,"30 µM, 30.03 µM",50.39%
Nc1nccc(N2CCCC(CO)(CCOc3ccccc3)C2)n1 (stereo not drawn),Percent Effect,"30 µM, 30.03 µM",82.96%
CC(=O)c1ccc(N2CCCC(CO)(Cc3ccccc3F)C2)nc1 (stereo not drawn),Percent Effect,"30 µM, 30.03 µM",-24.14%
CC(=O)c1ccc(N2CCC(CO)(CCOc3ccccc3)CC2)nc1,Percent Effect,"30 µM, 30.03 µM",16.6%
O=C(O)C(F)(F)F.O=C1CCCN1Cc1ncn2c1CN(C(=O)N1CCCC1)CCC2,Percent Effect,"30.3 µM, […]",-52.13%
Cc1occc1C(=O)N1CCC2(CCCN(c3ncc(F)cn3)C2)C1.O=C(O)C(F)(F)F (stereo not drawn),Percent Effect,"30.3 µM, […]",-25.24%
O=C(NCCCNc1ccc(C(F)(F)F)cn1)c1ccc2c(c1)OCO2,Percent Effect,10 µM,-42.23%
Cc1ncc2c(n1)CN(c1ncnc3[nH]ccc13)CC2,Percent Effect,"30 µM, 30.03 µM",-13.69%

# Source: ChEMBL document CHEMBL3988442, “University of Dundee, Small-Polar-MMV Screening Library” (2021)
